SMILES strings stand for the structures. Inconclusive results are not listed. Where a call stands in place of a potency, no number is given. Unmarked numbers belong to inactive results. Calls of active or inactive are those of the source. Calls follow the shape of the dose curve; as a rule, active = well fitted cell-killing curve with a large enough effect; inconclusive = small, poorly fitted or top-dose-only effect, or effect the other way; inactive = flat fitted curve, though single readings scatter. *1 amine or outer side, *2 acyl side, *3 side chain or, on linkers, in order; H or OH if unused. Where a SMILES comes first, the peptide text is derived from it. [ ]: non-standard residue; d: D form. X4 = CC(C)=CCc1cc(C(O)C(N[*:1])C(=O)[*:2])ccc1O
Potency is read from the fitted curve at half-maximal effect.

The subject of this assay is CAOV3. The assay is described as follows: Primary qHTS to identify gynecologic anti-cancer compounds using libraries of approved drugs and bioactive compounds (AID 1345084). Also: nearly all actives have a fitted effect of over 55% in size. As to conditions: Gynecologic cancer cell panel viability, ATPlite luminescence, 48 h; series mostly up to 57.5 µM. The source says: National Center for Advancing Translational Sciences [NCATS] Assay Overview: Chemotherapeutic drug responses vary from cancer to cancer and from patient to patient. These variations could be caused by a number of factors including patient genomic background, tumor mutations, tumor heterogeneity, and aspects of drug treatment. Chemotherapeutic drug resistance is also a common issue and can lead to ineffective treatment and patient death. Here we have profiled the cell killing effects of thousands of compounds to characterize the responses in three gynecological cancers, identify cancer-selective compounds, and understand the diversity of responses to these compounds from pan-cancer suppressors to single cell line selective compounds. In this assay, we screened a 7,914 compound drug library that included approved drug and bioactive compounds in six ovarian, three cervical, and […] placental cancer cell lines using the ATPlite assay for cell viability. […] The cervical cancer cell lines included HeLa, Ca Ski, and C-33 A. The placental cancer cell lines included JEG-3. HEK 293T cells were used as the control cell line to determine the selectivity index. ATPlite is a luminescence based assay reliant on the conversion of a luciferase substrate to light in the presence of ATP. As a cytotoxic compound will suppress growth and decrease the number of cells, the concentration of ATP will decrease, and less light signal will be detected in the well.
Assay Protocol Summary: 1,000 cells in 4 uL of media were dispensed into white, solid bottom 1536-well plates using a Multidrop Combi (Thermo Scientific). The Assay plates were incubated for 16 hours at 37 C with 5% CO2 in assay plates, followed by the addition of 23 nL of DMSO or drug dissolved in DMSO. Each compound was assayed in five concentrations (0.092, 0.46, 2.3, 11.5, and 57.5 uM), using the automated Wako 1536 Pin Tool workstation and incubated at 37 C with 5% CO2 48 hours. 4 uL of ATPlite, the ATP monitoring reagent, was then added to the each well of the assay plates using the Multidrop Combi reagent dispenser followed by incubation for 15 minutes at room temperature. The resulting luminescence was measured using the ViewLux plate reader.
For orientation: In qHTS, concentration-response curves come from the screen itself.
As for `COc1ccc(-c2cnc(-c3cccc4c3-c3ccccc3C4=O)o2)cc1`, the Potency result was “inactive”.

As to `COc1ccc2nc(S(=O)(=O)Cc3ncc(C)c(OC)c3C)[nH]c2c1`, the Potency result was “inactive”.

Turning to `CC(C)(O)c1ccc2c(c1)C(O)C[C@H]1[C@](C)(C(=O)O)CCC[C@]21C` (stereo not given in full), the Potency result was “inactive”.

For the molecule `COc1cc(/C=C/CO)cc(OC)c1O[C@@H]1O[C@H](CO[C@@H]2O[C@H](CO)[C@@H](O)[C@H](O)[C@H]2O)[C@@H](O)[C@H](O)[C@H]1O`, the Potency entry was “inactive”.

With `CC(C)=CCC[C@](C)(O[C@@H]1O[C@H](CO)[C@@H](O)[C@H](O)[C@H]1O)[C@H]1CC[C@]2(C)[C@@H]1[C@H](O)CC1[C@@]3(C)CC[C@H](O)C(C)(C)C3[C@@H](O[C@@H]3O[C@H](CO)[C@@H](O)[C@H](O)[C@H]3O[C@@H]3OC[C@@H](O)[C@H](O)[C@H]3O)C[C@]12C` (stereo not given in full), the activity change, negative = cytotoxicity is 0.415% [at 11.6 µM].

Consider `CC(C)=CC/C=C(\C)[C@H]1CC[C@]2(C)[C@@H]1[C@H](O)C[C@@H]1[C@@]3(C)CC[C@H](O)C(C)(C)[C@@H]3[C@@H](O[C@@H]3O[C@H](CO)[C@@H](O)[C@H](O)[C@H]3O)C[C@]12C`, for which the Potency result was “inactive”.

As to `COc1ccc(/C=C\C(=O)O)c(O[C@@H]2O[C@H](CO)[C@@H](O)[C@H](O)[C@H]2O)c1`, the Potency result is “inactive”.

Turning to `CC12CCC(C(OC3OC(COC4OCC(O)(CO)C4O)C(O)C(O)C3O)C1)C(C)(C)O2` (stereo not given), the Potency result is “inactive”.

As for `OC[C@@]1(O)CO[C@@H](OC[C@H]2O[C@@H](Oc3c[nH]c4ccccc34)[C@H](O)[C@@H](O)[C@@H]2O)[C@@H]1O`, the Potency result was “inactive”.

In the case of `O=[N+]([O-])c1cn2c(n1)OCC(OCc1ccc(OC(F)(F)F)cc1)C2` (stereo not given), the Potency entry is “inactive”.

As for `O=C(O)COCCN1CCN([C@H](c2ccccc2)c2ccc(Cl)cc2)CC1`, the Potency entry was “inactive”.

Consider `C/C=C/C=C/C(O)=C1\C(=O)[C@]2(C)C3C(C(=O)CC/C=C/C)=C(O)C4(C)C1[C@]1(C)O[C@@]4(O)[C@@]3(C)O[C@@]12O`, for which the Potency result was “inactive”.

For `CO[C@H]1C[C@@H]2CC[C@@H](C)[C@@](O)(O2)C(=O)C(=O)N2CCCC[C@H]2C(=O)O[C@H]([C@H](C)C[C@@H]2CC[C@H](n3cnnn3)[C@H](OC)C2)CC(=O)[C@H](C)/C=C(\C)[C@@H](O)[C@@H](OC)C(=O)[C@H](C)C[C@H](C)/C=C/C=C/C=C/1C`, the Potency entry was “inactive”.

In the case of `CC(C)=CCc1cc(C(O)C2NC(=O)CNC(=O)C(Cc3c[nH]c4ccccc34)NC(=O)C3CCCN3C(=O)CNC(=O)C(C(C)C)NC(=O)CNC2=O)ccc1O` (stereo not given) (cyclo(G[X4]GVGPW); configuration not given here), the activity change, negative = cytotoxicity is -21.2% [at 11.6 µM].

`O=C1NC(Cc2ccccc2)C(=O)N2CCCC12` (stereo not given): the Potency result was “inactive”.

Take `CC(=O)OC1CC2C3(C)CCC(OC(=O)CC(=O)O)C(C)(C)C3CCC2(C)C2(C)CCC(C3(C)CCC(=O)O3)C12` (stereo not given): the Potency result was “inactive”.

As for `O=C(O)c1c(O)c(-c2ccccc2)nc2ccccc12`, the Potency entry is “inactive”.

Turning to `CCOCCOC(=O)/C=C/c1ccc(OC)cc1`, the Potency entry is “inactive”.

Take `COc1c2c(c(C)c3c1C(=O)OC3)O[C@@]1(C)CC(O)C(C(C)(C)O)[C@](C)(CCC(=O)O)[C@H]1C2` (stereo not given in full): the Potency result is “inactive”.

For `CN[C@@H]1[C@H](O[C@H]2[C@H](O[C@@H]3[C@@H](O)[C@H](O)[C@@H](N=C(N)N)[C@H](O)[C@H]3N=C(N)N)O[C@@H](C)[C@]2(O)C=O)O[C@@H](CO)[C@H](O)[C@H]1O`, the Potency result was “inactive”.

In the case of `O=S(=O)(c1ccccc1)c1cnc2c(N3CCNCC3)cccc2c1`, the Potency entry was “inactive”.

With `Cc1csc(NC(=O)c2ccc(COc3cccc(Cl)c3)o2)n1`, the Potency entry is “inactive”.

`O=C1NC(=O)C(c2cn3c4c(cccc24)CCC3)C1c1c[nH]c2ccccc12` (stereo not given): the Potency entry is “inactive”.

Consider `CC/C=C\CCO[C@@H]1O[C@H](CO[C@@H]2OC[C@H](O)[C@H](O)[C@H]2O)[C@@H](O)[C@H](O)[C@H]1O`, for which the Potency result was “inactive”.

For the molecule `CCc1c(-c2ccccc2)c(-c2ccccc2)nn1-c1ccccc1-c1cccc(OCC(=O)O)c1`, the Potency result was “inactive”.

For `OC[C@H]1O[C@@H](O[C@H]2[C@H](OCCc3ccccc3)O[C@H](CO)[C@@H](O)[C@@H]2O)[C@H](O)[C@@H](O)[C@@H]1O`, the Potency entry was “inactive”.

For `NC(=O)c1cccc2cn(-c3ccc(C4CCCNC4)cc3)nc12` (stereo not given), the Potency result was “inactive”.

As to `COc1cc2c(NC3CCN(CC4CCCCC4)CC3)nc(N3CCCN(C(C)C)CC3)nc2cc1OCCCN1CCCCC1`, the Potency was 3.98 µM (active).

Consider `C[C@@H]1C(=O)O[C@H]2C[C@]34[C@H]5C[C@@H](C(C)(C)C)[C@]36[C@@H](OC(=O)[C@H]6O)O[C@]4(C(=O)O5)[C@]21O`, for which the Potency result is “inactive”.

With `COc1ccc(CCO[C@@H]2CCCC[C@H]2N2CC[C@@H](O)C2)cc1OC`, the Potency result is “inactive”.

In the case of `C[C@@H]1O[C@@H](O[C@H]2[C@H](O)[C@@H](O)[C@H](O[C@H]3[C@H](O[C@H]4CC[C@@]5(C)C(=CC[C@@H]6C5CC[C@]5(C)[C@@H]7[C@H](C[C@@H]65)O[C@]5(CC[C@@](C)(CO[C@@H]6O[C@H](CO)[C@@H](O)[C@H](O)[C@H]6O)O5)[C@H]7C)C4)O[C@H](CO)[C@@H](O)[C@@H]3O)O[C@@H]2CO)[C@H](O)[C@H](O)[C@H]1O` (stereo not given in full), the activity change, negative = cytotoxicity is -9.22% [at 11.6 µM].

For `NC1(C(=O)NC(CCO)c2ccc(Cl)cc2)CCN(c2ncnc3[nH]ccc23)CC1` (stereo not given), the Potency result is “inactive”.

In the case of `CC(=O)OC/C=C(\C)C(CC1C(C)=C(OC(C)=O)C(=O)C2C(C)(C)C(O)CCC12C)OC(C)=O` (stereo not given), the Potency result is “inactive”.

As for `CNC(=O)c1ccccc1Nc1cc(Nc2ccc(N3CCOCC3)cc2OC)ncc1C(F)(F)F`, the Potency entry was “inactive”.

Take `CC1=C(C(=O)OCc2ccccc2)C(c2ccc(-c3ccccc3)cc2)NC(=O)N1CCCCCC(=O)O` (stereo not given): the Potency entry was “inactive”.

With `O=C(OC1C=C(CO)C2C(OC3OC(CO)C(O)C(O)C3O)OC=CC12)c1ccc(O)cc1` (stereo not given), the Potency entry was “inactive”.

With `Cc1cccc(/C=N/Nc2cc(N3CCOCC3)n3nc(-c4ccncc4)cc3n2)c1`, the Potency is 8.91 µM (active).

On to `CC1(C)CC[C@]2(C(=O)O)[C@H](O)C[C@]3(C)C(=CCC4[C@@]5(C)CC[C@H](O[C@@H]6O[C@H](CO[C@@H]7OC[C@H](O)[C@H](O)[C@H]7O[C@@H]7OC[C@@H](O)[C@H](O)[C@H]7O)[C@@H](O)[C@H](O)[C@H]6O[C@@H]6O[C@H](CO)[C@@H](O)[C@H](O)[C@H]6O)C(C)(C)C5CC[C@]43C)[C@@H]2C1` (stereo not given in full), for which the activity change, negative = cytotoxicity is -15.5% [at 11.6 µM].

With `CC(=O)C1=CCC2C3CCC4CC(O[C@@H]5O[C@H](CO)[C@@H](O[C@@H]6O[C@@H](C)[C@H](O)[C@@H](O)[C@H]6O)[C@H](O)[C@H]5O[C@@H]5O[C@H](CO)[C@@H](O)[C@H](O)[C@H]5O)CCC4(C)C3CCC12C` (stereo not given in full), the Potency entry was “inactive”.

Regarding `C=C1CCC2C(C)(C(=O)O)CCCC2(C)C1CCC(C)CC(=O)O` (stereo not given), the Potency result is “inactive”.

These data come from PubChem BioAssay (NCATS).
